Assay results: paper PMC10812921, “Transcriptional Coactivator BOB1 (OBF1, OCA-B) Modulates the Specificity of DNA Recognition by the POU-Domain Factors OCT1 and OCT2 in a Monomeric Configuration”

Biological target: POU1 (OCT1 POU domain) (human, UniProt P14859 260-458)
Test: EMSA-SELEX-seq; no BOB1; 20 mM Tris-HCl pH 7.6, 140 mM NaCl, 10% glycerol, 0.5 mM EDTA, 0.05% Triton X-100, 0.1 mg/mL BSA, 0.1 mg/mL poly(dI-dC), 5 mM DTT, room temperature, 20 min; high values mean tight binding
Conditions: protein: recombinant; dsDNA, one strand shown
Summary of the method: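 Binding preference is reported as the percentage of sequenced 8-mers that match a motif pattern. Tagged POU-domain proteins were made in E. coli BL21, purified under denaturing conditions and renatured. A 30 ng portion was combined with 300 ng of a PCR-amplified double-stranded random 35-nt library, with or without 28 ng coactivator protein, in 20 μL Tris–HCl pH 7.6 binding buffer for 20 min at RT. Complex bands were excised from native 6% PAGE, eluted and PCR-amplified over four rounds before Illumina sequencing.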

Sequence of POU1 (OCT1 POU domain) (P14859 260-458): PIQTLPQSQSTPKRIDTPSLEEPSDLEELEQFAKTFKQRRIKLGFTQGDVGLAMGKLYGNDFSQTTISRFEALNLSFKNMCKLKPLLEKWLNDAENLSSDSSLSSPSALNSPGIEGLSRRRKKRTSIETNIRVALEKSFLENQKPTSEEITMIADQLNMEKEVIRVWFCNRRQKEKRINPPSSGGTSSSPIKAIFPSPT

| Sequence | binding signal |
| --- | --- |
| AGCACAAC | 0.0114 % of ANNNNAAN 8-mers |
| AACGCAAC | 0.013 % of ANNNNAAN 8-mers |
| ACGTTAAT | 0.112 % of ANNNNAAN 8-mers |
| AGCAAAAA | 0.0831 % of ANNNNAAN 8-mers |
| ACAGCAAC | 0.0153 % of ANNNNAAN 8-mers |
| ATTTAAAG | 0.183 % of ANNNNAAN 8-mers |
| ACCGAAAC | 0.0107 % of ANNNNAAN 8-mers |
| AGACGAAC | 0.0202 % of ANNNNAAN 8-mers |
| AGTTTAAG | 0.05 % of ANNNNAAN 8-mers |
| ACCGCAAG | 0.0114 % of ANNNNAAN 8-mers |
| ACTGCAAC | 0.0114 % of ANNNNAAN 8-mers |
| ACCACAAG | 0.0114 % of ANNNNAAN 8-mers |
| ACCTCAAG | 0.0141 % of ANNNNAAN 8-mers |
| AGAAGAAC | 0.0191 % of ANNNNAAN 8-mers |
| AGACAAAT | 0.114 % of ANNNNAAN 8-mers |
| ACCGCAAC | 0.0114 % of ANNNNAAN 8-mers |

| Sequence | binding signal |
| --- | --- |
| AAGGAAAC | 0.0385 % of ANNNNAAN 8-mers |
| ACCACAAC | 0.0107 % of ANNNNAAN 8-mers |
| AACCTAAC | 0.013 % of ANNNNAAN 8-mers |
| AGGGTAAT | 0.186 % of ANNNNAAN 8-mers |
| ACAAGAAT | 0.0454 % of ANNNNAAN 8-mers |
| ACATCAAT | 0.0435 % of ANNNNAAN 8-mers |
| ACGAAAAT | 0.106 % of ANNNNAAN 8-mers |
| ACCCTAAC | 0.0107 % of ANNNNAAN 8-mers |
| AACCCAAG | 0.0111 % of ANNNNAAN 8-mers |
| ACGCCAAG | 0.0145 % of ANNNNAAN 8-mers |
| ACGACAAG | 0.0175 % of ANNNNAAN 8-mers |
| ACCCGAAC | 0.0111 % of ANNNNAAN 8-mers |
| AGGACAAT | 0.042 % of ANNNNAAN 8-mers |
| ACCTCAAA | 0.0149 % of ANNNNAAN 8-mers |
| ACTGTAAA | 0.0404 % of ANNNNAAN 8-mers |
| AAATAAAT | 0.261 % of ANNNNAAN 8-mers |
